Screening results (PubChem BioAssay)
The list is not random: actives were taken first. Their share in the collection is about 3.6%.
Sfp inh = qHTS Assay for Inhibitors of Bacillus subtilis Sfp phosphopantetheinyl transferase (PPTase); Biochemical Sfp PPTase activity, qHTS; Potency, µM, for the others: largest response in the series, negative = inhibition, most hits filed as inhibitors; 3.5% of 310,000 active; 4'-phosphopantetheinyl transferase ffp (Bacillus subtilis), Q9F4F7;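 further: the enzyme is Sfp with the accession as filed and its product quenches rhodamine fluorescence; 0% = enzyme reaction without inhibitor and -100% = no enzyme wells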
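With Hepes-Na pH 7.6 buffer containing 10 mM MgCl2, Sfp (15 nM) modified BHQ-2-YbbR (12.5 uM) using rhodamine-CoA (5 uM). Two reads 30 minutes apart at 525/598 nm yielded each well's rate.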
Epigenetic derep = Quantitative High-Throughput Screen for Regulators of Epigenetic Control. murine LDR cells, GFP reporter derepression, 30 h. Potency, µM (highest dose often 53.9 µM), without a hit: at the highest dose GFP activation, most hits filed as activators. 0.2% of 280,000 active; further: % of control where 0% means no effect; nearly all actives have a fitted effect of over 60% in size
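In this reporter-derepression format, murine cells bearing a silenced integrated CMV-GFP locus incubate with test compound (30 h, 37 C), then are washed and imaged; fluorescent objects of 20–120 um count as induced cells.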
GCN5L2 inh = qHTS Assay for Inhibitors of GCN5L2 | Histone acetyltransferase KAT2A (Homo sapiens), Q92830 | GCN5L2 HAT assay, ThioGlo1 CoA-SH fluorescence | Potency, µM (titrated, usually from 58.9 µM), for inactives: at the highest dose activity change, negative = inhibition, usual class: inhibitors | 0.21% of 390,000 active; further: on the % scale 0 is the no-effect control and ±100 the full control effect
Target sequence (Q92830 whole entry, looked up): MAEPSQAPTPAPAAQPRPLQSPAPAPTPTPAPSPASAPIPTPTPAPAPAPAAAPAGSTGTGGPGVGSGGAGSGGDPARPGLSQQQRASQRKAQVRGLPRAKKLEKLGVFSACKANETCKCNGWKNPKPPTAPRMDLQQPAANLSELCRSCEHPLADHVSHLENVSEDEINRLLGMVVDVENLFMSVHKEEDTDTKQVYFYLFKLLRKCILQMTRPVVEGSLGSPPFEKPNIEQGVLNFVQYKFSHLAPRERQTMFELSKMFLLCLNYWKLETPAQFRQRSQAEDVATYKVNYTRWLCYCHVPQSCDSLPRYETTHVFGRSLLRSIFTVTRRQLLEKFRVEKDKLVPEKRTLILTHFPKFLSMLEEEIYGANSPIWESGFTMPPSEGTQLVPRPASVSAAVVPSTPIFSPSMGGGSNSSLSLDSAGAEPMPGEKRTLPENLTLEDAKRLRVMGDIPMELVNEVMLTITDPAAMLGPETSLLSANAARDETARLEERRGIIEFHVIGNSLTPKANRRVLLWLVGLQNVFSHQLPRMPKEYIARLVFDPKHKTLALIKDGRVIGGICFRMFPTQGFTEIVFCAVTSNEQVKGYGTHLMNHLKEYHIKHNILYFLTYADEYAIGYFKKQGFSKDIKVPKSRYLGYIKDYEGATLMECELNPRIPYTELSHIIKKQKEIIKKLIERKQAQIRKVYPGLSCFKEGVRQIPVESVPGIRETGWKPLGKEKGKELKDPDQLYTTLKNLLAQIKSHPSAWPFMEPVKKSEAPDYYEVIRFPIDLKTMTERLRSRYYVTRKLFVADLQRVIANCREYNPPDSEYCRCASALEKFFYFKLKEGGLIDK
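GCN5L2 (20nM final) in 50mM HEPES, 0.1mM EDTA pH 7.5, 0.01% Tween-20 was preincubated 15 min at room temperature with compound, then given ThioGlo1 (50uM), H3(1-25) peptide (75uM) and acetyl-CoA (70uM); CoA-thiol fluorescence (Ex340/Em540) was read at 0 and 20 min.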
NPSR antagonist = qHTS Assay for Antagonists of the Neuropeptide S Receptor: cAMP Signal Transduction; 1% of 220,000 active; Q6W5P4; Potency, µM (highest dose often 38.3 µM), without a hit: top-dose activity change, negative = inhibition, usual class: inhibitors; CHO-NPSR cells, cAMP TR-FRET, antagonist mode; further: on the % scale 0 is the no-effect control and ±100 the full control effect; nearly all actives have a fitted effect of over 50% in size
IMPase Li cell = qHTS Assay for Identifying the Cell-Membrane Permeable IMPase Inhibitors: Potentiation with Lithium | 0.35% of 210,000 active | CHO-M1 cells, IP1 TR-FRET (IP-One), carbachol + lithium | Potency, µM (highest dose often 59.4 µM), for inactives: top-dose activity, negative = IMPase inhibition, usual class: inhibitors | AID 1457, 2008;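 further: IP1 builds up when IMPase is blocked and the TR-FRET signal falls; plate controls were basal vehicle for no effect and high inhibitor control for full effect; nearly all actives have a fitted effect of over 50% in size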
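Lithium-sensitised IP1 accumulation assay; M1-expressing CHO cells treated 30 min at 37C with compound. Competitive antibody detection by time-resolved FRET followed a 10 min room-temperature lysis step.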
KDM4E inh = qHTS Assay for Inhibitors of Human Jumonji Domain Containing 2E (JMJD2E). AID 2147, 2009. Lysine-specific demethylase 4E (Homo sapiens), B2RXH2. JMJD2E catalytic domain, FDH-coupled NADH fluorescence (FDH is formaldehyde dehydrogenase). Potency, µM (titrated, usually from 57.1 µM), inactives show at the highest dose activity change, negative = inhibition, hits mostly inhibitors. 1.6% of 230,000 active; active means well fitted inhibition curve with a large enough effect, not every such curve was filed as active; inconclusive means small, poorly fitted or top-dose-only effect, or another doubt; inactive means no such curve, though single readings can be large or run the other way;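 further: 0% = wells with enzyme and -100% = buffer wells without enzyme; nearly all actives have a fitted effect of over 50% in size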
* hit, by the source's call; ? = inconclusive; . = no result shown; [ ] = remark or other dose. Unless noted, the call rests on the fitted dose curve; in most records, active means well fitted curve in the direction sought with a large enough effect; inconclusive means small, poorly fitted or top-dose-only effect, or another doubt; inactive means no such curve, though single readings can be large; an effect the other way counts as inactive or inconclusive. Potency means the concentration at half of the fitted maximal effect.

SMILES | Sfp inh | Epigenetic derep | GCN5L2 inh | NPSR antagonist | IMPase Li cell | KDM4E inh
CCOc1cc(CNCCc2ccc(S(N)(=O)=O)cc2)ccc1OCc1ccc(Cl)cc1 | 8.91µM* | -1.5% | -2.3% | ? | 3.0%[38.3 µM] | -0.7%
CC1=C(C(=O)Nc2ccc(Cl)cc2)C(c2ccncc2)C(C#N)=C(SCC(N)=O)N1 (centres undefined) | 89.1µM* | -0.7% | -0.7% | -23.0%[46.1 µM] | 24.9%[38.3 µM] | -8.9%
CC1=NNC(=O)/C1=C\c1cn(-c2ccccc2)nc1-c1ccc(F)cc1 | 9.1% | ? | -4.2% | -53.4% | 21.4% | ?
CC(=O)OCON[N+]([O-])=NC(C)C | -1.3% | . | . | . | . | .
O=C(c1cccs1)N1N=C(c2ccccc2)CC1c1ccc(O)cc1 (centres undefined) | 20µM* | 3.2% | -10.0% | -27.6% | 4.4% | 85.8%
O=C(NCCc1nc2ccccc2[nH]1)c1ccc([N+](=O)[O-])cc1 | 1.7% | -1.7% | -4.7% | -3.1% | . | 11.8%
c1cc(SSc2ccncc2)ccn1 | 35.5µM* | . | ? | . | . | .
COC(=O)c1c(NC(=O)CCCOc2ccc(C)cc2)sc2c1C(C(=O)OC)CC2 (centres undefined) | . | -0.8% | ? | . | . | .
O=C(CSc1ncc(S(=O)(=O)c2ccc(Cl)cc2)c(=O)[nH]1)Nc1cccc(C(F)(F)F)c1 | . | -3.0% | -7.3% | . | . | .
CC1(C)CC(=O)C2=C(C1)N(Cc1ccco1)C(=O)C2(NC(=O)C1CCCCC1)C(F)(F)F (centres undefined) | 25.1µM* | -1.1% | -8.6% | -20.3%[46.1 µM] | 24.7%[38.3 µM] | 2.9%
CC1(C)Cc2c(sc3nc(=S)[nH]c(N)c23)CO1 | 25.1µM* | . | -22.8% | . | . | .
Cc1cc2nc(/C(C#N)=C\c3ccc(-c4ccccc4C(=O)O)o3)[nH]c2cc1C | -2.5% | . | -12.8% | . | . | .
COC(=O)C1=C(C)N(c2cccc(OC)c2)C(=O)/C1=C\c1ccco1 | -17.4% | -1.3% | -5.1% | -11.5% | 13.0% | -5.7%
Cc1ccc(Cl)cc1NC(=O)Nc1cccs1 | 50.1µM* | -0.1% | -4.2% | -0.8% | 3.8% | 2.3%
CC(C)(C)c1ccc(NC(=O)c2ccsc2)cc1 | 79.4µM* | 1.1% | -7.1% | 55.6% | . | -0.5%
C=C1C(=O)[C@@]23[C@H](O)C[C@@H]4C(C)(C)CC[C@H](O)[C@]4(C)[C@@H]2C[C@H](O)[C@@H]1[C@H]3O | 44.7µM* | 1.0% | -2.3% | -3.0% | 0.7% | -1.6%
COc1cccc(/C=C2\SC(N3CCC(C)CC3)=NC2=O)c1OC | 50.1µM* | . | -14.8% | . | . | .
CCN1/C(=C2\C(=O)N(C)C(=S)N2C)C=Cc2cc(OC)ccc21 | 50.1µM* | 0.0% | -3.3% | -39.6% | 42.7% | ?
C=Cc1ccc(C=C)cc1 | . | . | . | . | 5.8% | .
COc1ccc(C(=O)NC2=NCCS2)cc1 | -2.7% | . | -14.1% | . | . | .
CCOC(=O)N1CCc2c(sc3c2c(=O)n(-c2ccc(F)cc2)c(=O)n3CC(=O)c2ccc(Cl)cc2)C1 | . | 15.8µM* | 2.3% | . | . | .
CCOC(=O)c1c(N)sc(C)c1-c1ccccc1 | 35.5µM* | -0.9% | -17.2% | . | 18.9% | .
CCN1C(C)=C(C)S/C1=C1\SC(=S)N(N)C1=O | 20µM* | ? | -6.2% | -19.2% | 27.7% | 24.7%
CC(C)n1c(SCC(=O)Nc2nncs2)nnc1-c1ccco1 | 20µM* | . | ? | . | . | .
COCCNC(=O)CCn1c(=O)[nH]c2cc(OC)c(OC)cc2c1=O | . | -1.7% | 2.9% | . | . | .
SMILES | Sfp inh | Epigenetic derep | GCN5L2 inh | NPSR antagonist | IMPase Li cell | KDM4E inh
Clc1ccc(/C(Cc2nc3ccccc3[nH]2)=N\Nc2ccccc2)cc1 | -3.0% | 1.1% | -20.9% | ? | 13.2% | 22.4µM*
COc1ccc([C@H]2c3cc(OC)c(OC)cc3C[C@@H](C)[C@@H]2C)cc1OC | 16.3% | -1.1% | . | . | 12.4% | -3.3%
COc1cccc(CN2CCN(Cc3ccccc3C(F)(F)F)CC2)c1 | 56.2µM* | . | -19.8% | . | . | .
CC1CCN(c2ccc(NC(=S)NC(=O)c3ccco3)cc2)CC1 | -5.7% | 1.1% | 22.4µM* | -7.3%[46.1 µM] | 1.3%[38.3 µM] | -1.6%
COc1ccc(CCn2c(NN)nc3c2c(=O)[nH]c(=O)n3C)cc1 | 50.1µM* | -2.3% | -8.7% | -0.3% | . | ?
COC(=O)/C=C1/SC(=NC(=O)c2ccc(OC)cc2)NC1=O | -18.3% | . | 0.3% | . | . | .
CCOC(=O)c1sc2nc(C)nc(SCC(=O)NC(C)CCc3ccccc3)c2c1C (centres undefined) | 1.1% | 0.0% | -1.5% | -50.9% | 10µM* | -1.2%
CC(C)Cn1nnnc1S(=O)(=O)CCc1ccccc1 | 21.3% | -0.3% | . | . | 9.5% | -0.8%
COC(=O)c1sccc1S(=O)(=O)N(CC(=O)Nc1cccc(C)c1C)c1ccc(C)c(C)c1 | . | 2.3% | 18.8% | . | . | .
NSc1nc(N)c2nc(-c3ccccc3)c(-c3ccccc3)nc2n1 | -17.1% | -1.2% | -5.9% | -30.4% | 6.3% | ?
OCCN1CCN(C(=S)Nc2ccc(SC(F)F)cc2)CC1 | 2.1% | 0.0% | 1.2% | 9.3% | -8.2% | 8.9%
OC(CNCCC1C=Nc2ccccc21)Cn1c2ccc(Cl)cc2c2cc(Cl)ccc21 (centres undefined) | 11.2µM* | 1.6% | -8.4% | 10µM* | 14.3% | -9.0%
Clc1ccccc1-c1nnc(-c2ccccc2CNc2ccc(Br)cc2)o1 | . | 1.0% | -4.5% | . | . | .
COc1cc(/C=N/NC(=O)c2ccncc2)ccc1OCCN1CCCCC1 | 12.7% | -1.0% | -1.1% | 3.7% | -0.7% | 4.0%
CCOc1ccc2[nH]c(=O)c(C(c3nnnn3CC3CCCO3)N3CCc4ccccc4C3)cc2c1 (centres undefined) | 3.5% | 3.2% | -2.6% | -24.5%[46.1 µM] | -2.3%[38.3 µM] | ?
OCCNCCCCOc1cccc(Br)c1 | -17.7% | -2.9% | 5.0% | 15.5% | -3.6% | 5.9%
